The structures appear in SMILES notation. The source made the active and inactive calls.

The values that follow come from PubChem BioAssay.

Test [1] can be described thus: optical density shifts of acrAB sulA E. coli – strain DRC41, OD650, 48 h, E. coli filamentation inducer project, primary screen (AID 1152).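 Also: E. coli MC1000 strain DRC41 lacking acrAB efflux pump and sulA.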 The conditions noted are these: higher = more signal, called active from +8 up or from −8 down.
Test [2] is described as follows: probe aLefty1 binding on compound microarray – biochemical, small-molecule microarray, 635/667 nm fluorescence, primary screen (AID 1153).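 Also: score merges spot fluorescence with signal-to-noise ratio from the scanned slide images.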 The conditions noted are these: higher = more signal.
A short description of test [3]: plasmodial surface anion channel blockers, osmotic lysis – cell-based, P. falciparum Indochina, OD700, 1 h, primary screen (AID 1154). The conditions noted are these: P. falciparum Indochina infected RBC osmotic lysis, higher = more signal, called active from +8 up or from −8 down.
Test [4] can be described thus: plasmodial surface anion channel blockers, osmotic lysis – cell-based, P. falciparum Indochina, OD700, 2 h, primary screen (AID 1155).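 Also: lysis reports solute entry through the parasite surface anion channel PSAC.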 The conditions noted are these: P. falciparum Indochina infected erythrocytes, higher = more signal, called active from +8 up or from −8 down.
Test [5] is described as follows: changes in parasitized red cell lysis, either direction – P. falciparum Indochina, OD700, 3 h, PSAC antagonist project, primary screen (AID 1156). The conditions noted are these: P. falciparum-infected erythrocytes, osmotic lysis, higher = more signal, called active from +8 up or from −8 down.
Test [6] can be described thus: plasmodial surface anion channel blockers, osmotic lysis – cell-based, P. falciparum Indochina, OD700, 18 h, primary screen (AID 1157). As to conditions: P. falciparum Indochina infected erythrocytes, osmotic lysis OD700, 18 h; higher = more signal, called active from +8 up or from −8 down.
Test [7] can be described thus: S6 kinase pathway phospho-S6 level changes – cell-based, A549, cytoblot, luminescence, serum-stimulated, primary screen (AID 1158).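 Also: serum-stimulated A549 lung adenocarcinoma cells; signal is phosphorylated S6 detected by cytoblot immunostaining with HRP secondary.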 The conditions noted are these: 5 h, higher = more signal.
Test [8] deals with NADPH oxidase 2 (Homo sapiens) (UniProt P04839). As to the kind of experiment: compounds shifting NOX2 Amplex Red fluorescence – cell-based, HEK293-NOX2, PMA-stimulated, NOX inhibitor project, primary screen (AID 1159). Also: test concentration not given here. The conditions noted are these: 45 min, higher = more signal, called active from +8 up or from −8 down.
Chain of NADPH oxidase 2 (Homo sapiens) (P04839 whole entry, looked up): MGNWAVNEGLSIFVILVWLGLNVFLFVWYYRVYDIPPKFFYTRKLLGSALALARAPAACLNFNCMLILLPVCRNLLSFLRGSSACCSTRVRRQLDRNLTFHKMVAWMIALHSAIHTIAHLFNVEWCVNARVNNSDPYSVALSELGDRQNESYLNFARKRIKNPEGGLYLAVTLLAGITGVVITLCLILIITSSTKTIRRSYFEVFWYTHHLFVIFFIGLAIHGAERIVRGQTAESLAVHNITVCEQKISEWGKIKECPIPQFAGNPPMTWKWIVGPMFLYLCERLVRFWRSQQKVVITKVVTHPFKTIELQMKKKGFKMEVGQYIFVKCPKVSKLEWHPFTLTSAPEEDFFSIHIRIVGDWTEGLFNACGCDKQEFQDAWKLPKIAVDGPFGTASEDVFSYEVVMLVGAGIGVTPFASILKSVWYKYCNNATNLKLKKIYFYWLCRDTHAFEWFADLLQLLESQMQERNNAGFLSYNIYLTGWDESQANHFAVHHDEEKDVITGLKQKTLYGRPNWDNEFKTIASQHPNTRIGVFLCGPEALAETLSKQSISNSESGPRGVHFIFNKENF
Test [9] addresses NADPH oxidase 4 (Homo sapiens) (UniProt Q9NPH5). The experiment in a line: compounds shifting NOX4 Amplex Red fluorescence – cell-based, HEK293-NOX4, tetracycline-induced, NOX inhibitor project, primary screen (AID 1160). The conditions noted are these: HEK293-NOX4, Amplex Red H2O2 fluorescence, 45 min; higher = more signal, called active from +8 up or from −8 down.
In test [10] the target is NADPH oxidase 5 (Homo sapiens) (UniProt Q96PH1). The experiment in a line: compounds shifting NOX5 Amplex Red fluorescence – cell-based, HEK293-NOX5, NOX inhibitor project, primary screen (AID 1161). As to conditions: HEK293-NOX5, ionomycin, 45 min, higher = more signal.
Chain of NADPH oxidase 5 (Homo sapiens) (Q96PH1 whole entry, looked up): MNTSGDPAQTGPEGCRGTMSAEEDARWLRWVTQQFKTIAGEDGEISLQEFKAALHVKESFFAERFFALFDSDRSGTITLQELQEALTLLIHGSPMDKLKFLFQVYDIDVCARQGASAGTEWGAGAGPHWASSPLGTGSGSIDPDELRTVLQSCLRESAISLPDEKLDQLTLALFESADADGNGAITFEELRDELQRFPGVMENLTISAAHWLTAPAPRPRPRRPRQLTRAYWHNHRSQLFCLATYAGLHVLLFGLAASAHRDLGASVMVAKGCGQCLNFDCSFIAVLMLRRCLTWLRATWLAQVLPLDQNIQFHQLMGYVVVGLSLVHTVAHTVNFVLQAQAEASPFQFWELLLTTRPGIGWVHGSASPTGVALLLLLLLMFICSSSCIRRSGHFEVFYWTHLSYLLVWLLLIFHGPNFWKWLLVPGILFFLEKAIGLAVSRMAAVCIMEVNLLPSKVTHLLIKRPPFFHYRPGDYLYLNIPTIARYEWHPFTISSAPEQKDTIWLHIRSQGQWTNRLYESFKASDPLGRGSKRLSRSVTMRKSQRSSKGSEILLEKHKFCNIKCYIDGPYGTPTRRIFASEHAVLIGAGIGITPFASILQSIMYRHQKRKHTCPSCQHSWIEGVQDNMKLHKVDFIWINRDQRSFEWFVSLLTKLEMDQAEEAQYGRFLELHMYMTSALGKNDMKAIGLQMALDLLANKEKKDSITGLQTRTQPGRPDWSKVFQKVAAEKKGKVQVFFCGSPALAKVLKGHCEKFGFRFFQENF
Test [11] can be described thus: compound effects on lung adenocarcinoma cell viability – A549, calcein-AM fluorescence, 48 h, basal, profiling panel (AID 1162). Also: test concentration not given here. As to conditions: higher = more signal.
Test [12] can be described thus: compound effects on differentiated 3T3-L1 adipocyte viability – cell-based, 3T3-L1 adipocytes, calcein-AM fluorescence, 48 h, basal, profiling panel (AID 1163). Also: test concentration not given here. As to conditions: 3T3-L1 adipocytes viability, higher = more signal.
Test [13] can be described thus: compound effects on hepatocellular carcinoma cell viability – HepG2, calcein-AM fluorescence, 48 h, basal, profiling panel (AID 1164). Also: test concentration not given here. The conditions noted are these: higher = more signal.
Test [14] is described as follows: compound effects on multiple myeloma cell viability – MM1S, calcein-AM fluorescence, 48 h, basal, profiling panel (AID 1165). Also: test concentration not given here. The conditions noted are these: higher = more signal.
A short description of test [15]: calcein-AM signal in unstimulated myeloma cells – cell-based, calcein-AM fluorescence, 48 h, PK04 Diversity Set, profiling panel (AID 1166).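 Also: cells grown under basal conditions without added stimulus; test concentration not given here.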 As to conditions: RPMI8226 myeloma viability, higher = more signal.
Test [16] can be described thus: JC-1 mitochondrial signal, unstimulated HepG2 cells – cell-based, JC-1 fluorescence, 24 h, 100 nL compound, profiling panel (AID 1167). Also: test concentration not given here. As to conditions: HepG2 mitochondrial potential, higher = more signal.
The nature of test [17]: JC-1 mitochondrial signal, unstimulated adipocytes – cell-based, JC-1 fluorescence, 3T3-L1 adipocytes, 24 h, 100 nL compound, profiling panel (AID 1168). Also: test concentration not given here. The conditions noted are these: JC-1 mitochondrial fluorescence, higher = more signal, called active from +8 up or from −8 down.
The nature of test [18]: JC-1 mitochondrial signal, unstimulated myeloma cells – cell-based, JC-1 fluorescence, RPMI8226, 24 h, 100 nL compound, profiling panel (AID 1169). Also: test concentration not given here. As to conditions: JC-1 mitochondrial potential fluorescence, higher = more signal.
A short description of test [19]: JC-1 mitochondrial signal, unstimulated MM1S myeloma – cell-based, JC-1 fluorescence, 24 h, 100 nL compound, profiling panel (AID 1170). Also: test concentration not given here. The conditions noted are these: MM1S mitochondrial potential, higher = more signal.
A short description of test [20]: resazurin metabolic signal in A549 cells – cell-based, resazurin fluorescence, 24 h, PK04 Diversity Set, profiling panel (AID 1171). Also: test concentration not given here. The conditions noted are these: A549 viability, higher = more signal, called active from +8 up or from −8 down. Background: The colour change of resazurin is a common sign of viable cells or microbes.

Chain of NADPH oxidase 4 (Homo sapiens) (Q9NPH5 whole entry, looked up): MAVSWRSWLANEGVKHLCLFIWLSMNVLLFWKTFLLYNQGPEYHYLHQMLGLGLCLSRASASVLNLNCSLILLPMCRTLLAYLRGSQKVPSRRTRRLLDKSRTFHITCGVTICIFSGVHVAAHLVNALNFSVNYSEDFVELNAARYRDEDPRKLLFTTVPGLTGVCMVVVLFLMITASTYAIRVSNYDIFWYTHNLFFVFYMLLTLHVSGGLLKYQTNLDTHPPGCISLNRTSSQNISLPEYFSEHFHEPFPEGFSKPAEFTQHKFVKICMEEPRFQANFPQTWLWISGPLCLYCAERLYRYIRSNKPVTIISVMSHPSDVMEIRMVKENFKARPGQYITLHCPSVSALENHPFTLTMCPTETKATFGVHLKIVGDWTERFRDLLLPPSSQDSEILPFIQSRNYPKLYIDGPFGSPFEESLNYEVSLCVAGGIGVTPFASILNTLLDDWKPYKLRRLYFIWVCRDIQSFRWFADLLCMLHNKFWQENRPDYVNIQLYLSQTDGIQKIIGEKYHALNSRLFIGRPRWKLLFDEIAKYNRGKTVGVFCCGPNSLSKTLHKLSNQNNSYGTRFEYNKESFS

`COC(=O)[C@]1(CCS(=O)(=O)c2ccccc2)N=C(c2ccc(OCCCO)cc2)O[C@@H]1c1ccccc1CN=[N+]=[N-]`: the z-score is -2.11 (inactive) in [1]; 30.4 (active) in test [3]; 28 (active) in test [4]; 1.82 (inactive) in test [5]; 5.19 (inactive) in test [6]; -0.505 in test [7]. Moreover, the z-score is -5.83 (inactive) in test [8]; -1.31 (inactive) in [9]; -3.08 in test [10]; -2.82 in [11]; 0.65 in [12]; -2.94 in [13]. The z-score in [14] is -3.4; in [15], -3.15; in test [16], -1.05; in [17], -1.02 (inactive); in [18] it was -1.08; in [19] it was -1.88. Besides, the z-score in [20] is -4.11 (inactive). Moreover, in test [2], the composite z-score turned out to be 0.15.
As for `Cc1ccc(S[C@]2(C(=O)NC3CC3)CC(=O)N(Cc3ccccc3Cl)[C@@H]2c2ccc(CO)cc2I)cc1`, the z-score in test [1] was 0.386 (inactive); in test [3], 6.9 (inactive); in test [4], 0.789 (inactive); in [5] it was 0.796 (inactive); in test [6], 0.0589 (inactive); in test [7], -0.331. Further, the z-score is 1.53 (inactive) in [8]; -1.86 (inactive) in test [9]; 1.12 in test [10]; 0.0293 in test [11]; 0.0656 in [12]; 0.556 in test [13]. Also, the z-score in test [14] is -2.36; in test [15], -2.05; in [16] it was 0.474; in test [17], 0.515 (inactive); in [18], -0.498; in test [19], -1.45. For the same molecule, the z-score in test [20] was -0.889 (inactive). Also, in test [2], the composite z-score was 0.191.
`CN(C)CCCCNC(=O)[C@H]1C[C@H]2C(=O)N3CCC[C@H]3C(=O)N2[C@H]1c1ccc(O)cc1`: the z-score in test [1] is 1.67 (inactive); in test [3], 0.148 (inactive); in test [4], -1.79 (inactive); in [5], 1.55 (inactive); in test [6] it was -2.18 (inactive); in test [7] it was 0.752. Also, the z-score was -0.714 (inactive) in test [8]; -0.561 (inactive) in test [9]; -3.16 in [10]; -0.448 in test [11]; 0.862 in [12]; -0.55 in test [13]. For the same molecule, the z-score is 0.26 in test [14]; 0.293 in test [15]; -0.835 in test [16]; -0.104 (inactive) in test [17]; 0.613 in test [18]; -0.927 in test [19]. Besides, in test [20], the z-score was 0.228 (inactive). In test [2], the composite z-score is -0.926.
With `COC(=O)[C@@]1(Cc2ccc(F)cc2)[C@H]2c3cc(C(=O)N4CCCC4)n(CCF)c3C[C@H]2CN1C(=O)c1ccccc1`, the z-score in test [1] is -0.379 (inactive); in [3] it was 6.17 (inactive); in [4], 0.237 (inactive); in test [5], 0.423 (inactive); in test [6], 0.715 (inactive); in [7], 0.563. In addition, the z-score in test [8] was 0.6 (inactive); in [9], -0.248 (inactive); in [10], -0.159; in test [11], -0.719; in test [12], 0.251; in test [13] it was 0.426. For the same molecule, the z-score in test [14] was -1.04; in test [15] it was -0.374; in [16], 1.98; in [17], -0.000991 (inactive); in test [18], -0.0725; in test [19] it was 0.26. The z-score in test [20] was 0.763 (inactive). This molecule came in with a composite z-score in [2] of 2.02.
Regarding `C=CCN1C(=O)[C@@]2(O[C@@H](CCO)[C@H]([Si](C)(C)c3ccc(OC)cc3)[C@H]2C)c2cc(N3C(=O)c4ccccc4Oc4ccccc43)ccc21`, the z-score is 1.88 (inactive) in test [1]; 24.4 (active) in test [3]; 8.39 (active) in [4]; 0.332 (inactive) in test [5]; 2.07 (inactive) in [6]; 0.502 in [7]. The z-score in test [8] is -0.946 (inactive); in test [9], 0.757 (inactive); in [10] it was -0.54; in test [11] it was -3.02; in test [12] it was -0.428; in test [13], -4.76. The z-score in test [14] was -2.94; in test [15], -4.12; in test [16], -2.97; in test [17] it was 1.07 (inactive); in test [18], -1.1; in test [19], -2.33. Further, in test [20], the z-score is -4.55 (inactive). Also, the composite z-score in [2] was -0.147.
As for `Cc1ccc(S[C@]2(C(=O)NCCN3CCOCC3)CC(=O)N(Cc3ccccc3C(F)(F)F)[C@@H]2c2ccc(CO)cc2I)cc1`, the z-score in test [1] was 0.0143 (inactive); in test [3], 4.93 (inactive); in test [4], 0.636 (inactive); in test [5], 2.03 (inactive); in test [6], 0.278 (inactive); in test [7], 0.155. Moreover, the z-score is 2.82 (inactive) in [8]; -0.659 (inactive) in test [9]; 1.61 in [10]; -0.209 in [11]; -0.292 in test [12]; -0.695 in test [13]. Further, the z-score in [14] was -2.85; in test [15] it was -2.15; in test [16], -0.178; in test [17] it was -1.03 (inactive); in [18] it was -0.793; in test [19], -2.36. Also, the z-score in [20] was 0.683 (inactive). For the same molecule, in test [2], the composite z-score amounted to 0.114.
As for `C=CC[C@@H](OC(=O)Nc1ccc(OC)cc1)c1ccc(OCCO)cc1`, the z-score in [1] was -0.14 (inactive); in [3] it was 19.5 (active); in [4], 3.12 (inactive); in [5], -0.149 (inactive); in [6], 0.894 (inactive); in [7], 0.0966. Moreover, the z-score in test [8] was -4.11 (inactive); in [9] it was -1.4 (inactive); in [10], -2.78; in test [11], -0.176; in test [12], 0.048; in test [13] it was 0.587. For the same molecule, the z-score in [14] is -1.2; in test [15], -2.53; in test [16] it was -1.92; in [17], -0.451 (inactive); in [18] it was -0.052; in test [19], 0.19. The z-score in [20] is 0.213 (inactive). In test [2], this molecule yielded a composite z-score of -0.0638.
On to `CC(C)OC(=O)CC(=O)CC(O)c1cccc(C#N)c1` (stereo not given), for which the z-score in test [1] was 1.27 (inactive); in test [3], 1.65 (inactive); in test [4], -0.261 (inactive); in test [5], -1.36 (inactive); in [6], -1.2 (inactive); in [7] it was 1.29. In addition, the z-score in test [8] is 0.247 (inactive); in test [9], 0.89 (inactive); in test [10], -0.0191; in test [11], 1.59; in [12], 0.136; in test [13], 0.886. Also, the z-score was 0.387 in [14]; 0.518 in test [15]; 0.575 in test [16]; 0.837 (inactive) in [17]; 0.105 in test [18]; -1.56 in test [19]. The z-score in test [20] was 0.481 (inactive). In [2], this molecule displayed a composite z-score of 0.273.
Consider `C[n+]1ccc(CCCO)cc1`, for which the z-score in test [1] is -0.885 (inactive); in test [3], 0.599 (inactive); in test [4] it was -0.0234 (inactive); in test [5], 1.87 (inactive); in [6], 0.131 (inactive); in [7] it was -0.283. For the same molecule, the z-score in [8] is 0.176 (inactive); in [9] it was -0.435 (inactive); in test [10], -1.72; in [11] it was -0.566; in test [12] it was 0.927; in [13], -0.96. Further, the z-score in test [14] was 0.375; in test [15], -1.77; in test [16] it was -0.0921; in test [17], -0.321 (inactive); in test [18], -0.502; in test [19] it was 0.0343. In addition, the z-score in test [20] was -1.15 (inactive). The composite z-score in [2] was found to be 0.33.
